Bioassay records (PubChem)
In the library only some 8.3% were active in any assay of this set; here they are far more common.
Lassa entry inh: inhibitors of Lassa virus binding or cell entry; Lassa virus pseudotype entry inhibition, cell reporter; Potency, µM (top dose mostly 37.9 µM), most hits filed as inhibitors; hit rate 1.2% among 300,000; AID 540256; calls by dose curve; tested in HEK293 cells; note: nearly all actives have a fitted effect of over 50% in size
Giardia FBPA inh: inhibitors of Giardia lamblia fructose-1,6-bisphosphate aldolase | A8B2U2 | purified Giardia FBPA | hit rate 0.71% among 290,000 | Potency, µM (doses to about 59.6 µM), actives largely listed as inhibitors | AID 2451; note: nearly all actives have a fitted effect of over 55% in size
Target sequence (A8B2U2 whole entry, looked up): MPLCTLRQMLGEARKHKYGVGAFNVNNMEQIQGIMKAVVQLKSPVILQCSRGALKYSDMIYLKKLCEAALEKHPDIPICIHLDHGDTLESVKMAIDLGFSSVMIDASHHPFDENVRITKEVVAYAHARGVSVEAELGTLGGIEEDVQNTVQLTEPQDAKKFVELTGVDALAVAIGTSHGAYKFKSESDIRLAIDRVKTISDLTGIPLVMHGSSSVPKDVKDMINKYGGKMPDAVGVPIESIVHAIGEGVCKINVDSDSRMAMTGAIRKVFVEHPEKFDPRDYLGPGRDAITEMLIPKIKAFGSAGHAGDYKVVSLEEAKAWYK
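Giardia FBPA (40 nM reagent) was preincubated 10 min at RT with compound (up to 57.5 uM final), then substrate plus GAPDH/TPI/NAD/arsenate coupling system with diaphorase/resazurin was added; resorufin fluorescence (525/598 nm) was read after 20 min.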
HCV inhibitor: HCV inhibition; Huh7.5.1 HCVcc-Cre infection, luciferase reporter, 44 h; Potency, µM (titrated, usually from 41.8 µM), hits mostly inhibitors; hit rate 3.4% among 340,000
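After 44 h co-culture of compound, cells and HCVcc-Cre (~0.5 moi), substrate is added for 15 min at room temperature and luciferase measured over 15 sec. Cells were seeded at 1,000/well and pre-cultured 4 h.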
FMDV inh: antivirals against foot and mouth disease virus; FMDV antiviral cell-based qHTS; Potency, µM (titrated, usually from 57.9 µM), most hits filed as inhibitors; hit rate 1.2% among 410,000; AID 1159524; calls by dose curve; tested in HEK293T cells; note: read-out not given here; nearly all actives have a fitted effect of over 45% in size
HCMV antiviral: human cytomegalovirus inhibition | AID 1259415 | hit rate 4.5% among 410,000 | HFF cells, HCMV-luciferase reporter, 72 h; hits give low values | activity change, negative = inhibition, % at 57.5 µM; in the data active = activity change below about -60%; inconclusive = no clear call, values can overlap the other calls; inactive = above about -39%
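Compounds were evaluated in HFFs infected with an HCMV luciferase reporter virus (MOI 1 PFU/cell). Luciferase in lysates collected 72 h post infection served as the replication measure.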
Marburg entry inh: Marburg virus entry inhibition; Marburg virus pseudotyped entry inhibition, cell reporter; Potency, µM (doses to about 37.8 µM), most hits filed as inhibitors; hit rate 1.8% among 300,000; AID 540276; calls by dose curve; tested in HEK293 cells
Numbers stand for hits; n = inactive; u = inconclusive; x = no result given; ! = not confirmed by another sample; [ ] = remark or other dose. Unless noted, calls come from the whole dose curve; as a rule, active = well fitted curve in the direction sought with a large enough effect; inconclusive = small, poorly fitted or top-dose-only effect, or another doubt; inactive = no such curve, though single readings can be large; an effect the other way counts as inactive or inconclusive.

SMILES	Lassa entry inh	Giardia FBPA inh	HCV inhibitor	FMDV inh	HCMV antiviral	Marburg entry inh
CC[C@H](NC(=O)[C@H]1O[C@@H](n2cnc3c(=O)[nH]c(N)nc32)[C@H](O)[C@@H]1O)c1ccccc1	x	x	x	x	n	x
CCn1nc(C)cc1-c1nnc(Sc2ncc([N+](=O)[O-])s2)n1C	x	n	3.55µM	28.2µM	-96.3	x
COc1cccc(CN(CC(=O)NC2CCCC2)C(=O)CCC(=O)Nc2cc(C)on2)c1	n	n	n	n	-81	n
CC(=O)Nc1ccc(S(=O)(=O)NCCNS(=O)(=O)c2ccc(NC(C)=O)cc2)cc1	x	n	n	n	n	x
O=C(Nc1ccc(Cl)cn1)C1CCN(S(=O)(=O)c2cccs2)CC1	x	n	11.2µM	u	-72.4	x
CCn1c(=O)cc(OCC(=O)N(C)c2ccc(OC)cc2)c2ccccc21	n	x	x	n	-71.7	n
CC(C)(C)NC(=O)[C@H]1CN(Cc2cccnc2)CCN1C[C@@H](O)C[C@@H](Cc1ccccc1)C(=O)N[C@H]1c2ccccc2C[C@H]1O	x	n	x	x	x	x
CCOC(=O)CCc1c(C)c2ccc(O)cc2oc1=O	n	n	n	n	n	u
COc1cc2c(cc1NC(=O)COC(=O)Cn1cnc3ccccc31)oc1ccccc12	n	n	2.2µM	n	n	u
Cc1cccc(NC(=S)N(CCc2ccncc2)C(C)C)c1C	n	n	n	n	n	u
N#C/C(=C\c1ccc([N+](=O)[O-])cc1)c1ccccn1	n	n	n	n	-75	n
CCOC(=O)N/N=C1\C[C@@H](O)[C@@H](O)[C@@H]2[C@@H]3C(=O)N(Cc4ccc5c(c4)OCO5)C(=O)[C@@H]3CC[C@H]12	x	x	x	x	x	n
CCOC(=O)C1(Cc2cccc(OC)c2)CCN(Cc2ccccc2OC)CC1	n	n	u	u	-62	u
Cn1c(=O)c2cc(S(=O)(=O)NC(Cc3ccccc3)C(=O)Nc3ccc(F)cc3)ccc2n(C)c1=O (centres undefined)	n	x	x	n	n	n
Cc1ccc(NC(=O)c2cc(-c3ccc4c(c3)OCO4)on2)cc1	u	n	n	n	u	n
COc1ccc(-n2cc(CN(C)C3CCOCC3)c(-c3cccc(F)c3)n2)cc1	u	n	u	n	n	u
COc1ccc2[nH]cc(CCNc3nc(-c4ccccc4CN(C)C)nc4ccccc34)c2c1	x	n	x	n	x	x
Cc1ccc(C)c(N2CCN(C(=O)c3cc4c(=O)oc5ccccc5c4s3)CC2)c1	n	x	x	n	n	u
Cc1ccc(CNC(=O)C2CCC(CNS(=O)(=O)c3ccc(C)cc3)CC2)cc1 (centres undefined)	n	x	x	n	n	x
CCC(COC)NC(=O)c1cnn(-c2ncc3c(n2)-c2ccccc2CC3)c1C (centres undefined)	x	x	x	n	x	x
CN(C)S(=O)(=O)c1ccc(Cl)c(NC(=O)CN2CCc3ccccc3C2)c1	u	n	u	n	-63.7	u
C[C@H](CC[C@@H]1OC1(C)C)C1CC[C@H]2[C@@H]3CC=C4C[C@@H](O)CC[C@]4(C)[C@H]3CC[C@]12C (some centres undefined)	x	x	x	n	x	x
COc1cc(OC)cc(C(=O)c2c(C)c(C#N)c3ccccn23)c1	x	n	u	u	n	x
CO[C@H]1COC(=O)[C@@H](CCSC)NC(=O)C/C=C\[C@@H](C)[C@H](OC)COC(=O)[C@@H](OCc2ccccc2)/C=C\[C@@H]1C	x	n[12.9 µM]	x	x	x	x
O=C(/C=C/c1ccccc1)NC(=O)c1ccccc1O	x	n	n	n	n	n
SMILES	Lassa entry inh	Giardia FBPA inh	HCV inhibitor	FMDV inh	HCMV antiviral	Marburg entry inh
Cc1cccc(-c2nc3c4ccccc4nc(N4CCN(c5cccc(Cl)c5)CC4)n3n2)c1	x	x	x	n	-61.5	u
CC1(C)CC(=O)c2sc(NC(=O)CCS(=O)(=O)c3ccccc3)nc2C1	x	n	u	n	u	x
C=CCn1c(SCC(=O)c2cc(C)n(C(C)COC)c2C)nc2sc(C)c(C)c2c1=O (centres undefined)	9.2µM	n	10µM	u	n	n
CCC1CN2CCc3cc(OC)c(OC)cc3C2CC1CC1c2cc(OC)c(OC)cc2CCN1C(=O)C(Cc1c[nH]c2ccccc12)NC(=O)OC(C)(C)C (centres undefined)	u	x	11µM	n	u	u
COc1ccc(CN(C)Cc2nc3scc(-c4ccccc4)c3c(=O)[nH]2)cc1OC	n	n	n	u	-60.1	u
O=C(O)c1cc(=O)c2cc(Cl)ccc2[nH]1	x	n	x	x	x	x
Cc1cc(C)c2sc(N(CCCN(C)C)C(=O)c3ccc(S(=O)(=O)N(C)C4CCCCC4)cc3)nc2c1	u	x	10µM	u	n	u
CC1C(=O)C(C)(C)C(=O)OC1c1ccc([N+](=O)[O-])cc1 (centres undefined)	x	n	n	n	-104	x
O=C1CCCN2N=C(SCC(=O)Nc3cccc(Cl)c3)SC2=N1	n	n	u	n	-81.2	n
COC1=CC(=O)c2c(ccc3ncnc(N)c23)C1=O	u	x	u	2.5µM	-99	u
C/C(=N\NC(=O)c1ccc(Cl)cc1)c1cccs1	3.5µM	n	n	n	n	u
COc1ccc(C(=O)Nc2cc(C(F)(F)F)ccc2-n2cnc3ccccc32)cc1	n	n	n	n	-73	u
S=C1SCN(Cc2cccs2)CN1Cc1cccs1	x	x	x	n	u	x
c1ccc(CNc2ccnc(-c3cccnc3)n2)cc1	x	n	x	n	x	x
CC[n+]1ccccc1/C=C/c1ccc(N(C)C)cc1	x	n	4.5µM	u	-86	x
Cc1ccc(OCC(=O)Nc2ccc(OCc3cc(=O)n4ccsc4n3)cc2)cc1C	n	x	x	n	n	n
COc1ccc(Cl)cc1NC(=O)C1CCCN(c2ncnc3onc(C)c23)C1 (centres undefined)	n	x	x	u	-77	x
Cc1cccc(OCCn2nc(C(=O)O)c3ccccc3c2=O)c1	n	n	n	n	n	n
Cc1cccc(CNc2ncncc2-c2ccccc2C)c1	x	n	x	n	x	x
CCc1ccc(N2C(=O)NC(=O)/C(=C\C=C\c3ccco3)C2=O)cc1	x	n	u	25µM	-77	x
Cc1ccc(-n2ncc3c(NCCc4ccccc4)ncnc32)cc1	n	x	x	n	n	x
CCCN1CCN(CCNC(=O)Nc2ccc(OC)c(OC)c2)CC1	n	x	x	n	n	n
c1ccc(-c2cc3c(N4CCN(c5ccccc5)CC4)ncnc3s2)cc1	n	n	u	31.6µM	n	u
CCCOC(=O)c1ccc(Oc2c(-c3ccc(OCC)cc3O)n[nH]c2C)cc1	u	n	u	x	-98	u
